{"source": "PubChem BioAssay AID720648", "about": "(The Scripps Research Institute Molecular Screening Center, 2013)", "note": "In all, about 370,000 compounds went through this assay and about 3,100 (0.84%) were called active. This is one part of a sample in which actives are shown more often than they occur.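 Rule for the calls: active = inhibition above the mean of compounds lying between control limits plus 3 SD, set per campaign (cut at about 8.5% in these data); inactive = the rest.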", "data": [{"biological_target": "Disintegrin and metalloproteinase domain-containing protein 17 (Homo sapiens) (UniProt P78536)", "sequence (P78536 215-824 limits assumed)": "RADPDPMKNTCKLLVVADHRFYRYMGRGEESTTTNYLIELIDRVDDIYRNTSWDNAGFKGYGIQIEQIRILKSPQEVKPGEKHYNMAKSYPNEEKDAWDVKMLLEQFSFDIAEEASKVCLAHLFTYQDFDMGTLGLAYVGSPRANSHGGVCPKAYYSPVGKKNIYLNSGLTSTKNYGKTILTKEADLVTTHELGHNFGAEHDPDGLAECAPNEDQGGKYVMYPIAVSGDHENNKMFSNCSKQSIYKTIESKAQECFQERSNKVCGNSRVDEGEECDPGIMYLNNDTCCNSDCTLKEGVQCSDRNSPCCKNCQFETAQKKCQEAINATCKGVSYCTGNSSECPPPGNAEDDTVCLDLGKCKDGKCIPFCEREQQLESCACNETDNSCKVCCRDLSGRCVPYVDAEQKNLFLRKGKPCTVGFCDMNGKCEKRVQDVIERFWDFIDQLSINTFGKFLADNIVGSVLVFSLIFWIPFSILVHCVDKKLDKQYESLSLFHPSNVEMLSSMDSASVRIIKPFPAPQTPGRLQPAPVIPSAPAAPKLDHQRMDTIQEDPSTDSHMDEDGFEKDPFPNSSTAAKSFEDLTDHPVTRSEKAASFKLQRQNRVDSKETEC", "assay": "inhibition of ADAM17 peptide cleavage – biochemical, QFRET, primary screen (AID 720648);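 note: 0% = DMSO-only wells as the low control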", "conditions": "recombinant ADAM17, EDANS/DABCYL FRET peptide cleavage; at 6.95 µM; hits give high values", "values": [{"smiles": "CC1C(=O)N(Cc2cn(CC3CCCCC3)nn2)CCS(=O)(=O)N1Cc1ccc(-c2cccc(N(C)C)c2)cc1", "note": "(stereo unspecified)", "inhibition": "-2.56% (inactive)"}, {"smiles": "O=C1CSC(c2ccc(Cl)cc2)N1", "note": "(stereo unspecified)", "inhibition": "-1% (inactive)"}, {"smiles": "Cc1cc(C)c(C#N)c(SCc2[nH]nc3c2C(c2ccccc2)C(C#N)=C(N)O3)n1", "note": "(stereo unspecified)", "inhibition": "12.4% (active)"}, {"smiles": "CCN=C1SC(CC(=O)Nc2ccc(C)cc2)C(=O)N1CC", "note": "(stereo unspecified)", "inhibition": "-7.43% (inactive)"}, {"smiles": "COc1ccc(CN(CCN2CCOCC2)C(=O)c2ccc(C)cc2)cc1OC", "inhibition": "2.83% (inactive)"}, {"smiles": "O=C(COC(=O)CCc1nc2ccccc2c(=O)[nH]1)Nc1ccc(N2CCOCC2)cc1", "inhibition": "-2.52% (inactive)"}, {"smiles": "CCOc1cc(C(=S)N2CCOCC2)ccc1OS(=O)(=O)c1ccc(Br)cc1", "inhibition": "-3.87% (inactive)"}, {"smiles": "COCCNC(=O)C(c1ccc(C)o1)N(Cc1ccccc1)C(=O)Cn1nnc2ccccc21", "note": "(stereo unspecified)", "inhibition": "9.14% (active)"}, {"smiles": "C=CCOC/C=C/C#CCN(CC=C)Cc1ccc(OC)cc1OC", "inhibition": "-0.84% (inactive)"}, {"smiles": "O=C(c1ccncc1)N1CC[C@H]2[C@H](CCCN2Cc2ccc(F)cc2)C1", "inhibition": "1.14% (inactive)"}, {"smiles": "O=C(NC1CCC1)c1ccc(C#Cc2cccc(F)c2)c[n+]1[O-]", "inhibition": "-5.18% (inactive)"}, {"smiles": "Cc1ccc(S(=O)(=O)c2c(COC(=O)c3cccc(Cl)c3)c(-c3ccccc3)nn2C)cc1", "inhibition": "-0.5% (inactive)"}, {"smiles": "COC(=O)[C@H](C(C)C)N(CCCc1cn(Cc2ccccc2)nn1)S(=O)(=O)c1ccc(F)cc1Br", "inhibition": "2.02% (inactive)"}, {"smiles": "CCN(CC)C(=O)CC[C@H]1CC[C@]2(CCCN(Cc3ccc(Cl)cc3)C2)O1", "inhibition": "1.61% (inactive)"}, {"smiles": "COc1ccc(N2C(=O)C(CC(=O)Nc3ccccc3)N(Cc3ccc(OC)c(OC)c3)C2=O)cc1", "note": "(stereo unspecified)", "inhibition": "-0.55% (inactive)"}, {"smiles": "C=CCN1[C@H](CC(C)C)COc2cccc(N3CCCC3)c2S1(=O)=O", "inhibition": "-8.01% (inactive)"}, {"smiles": "O=C(COc1ccccc1)Nc1nonc1NC(=O)COc1ccccc1", "inhibition": "-4.34% (inactive)"}, {"smiles": "COc1ccc(N2CCN(CCNS(=O)(=O)c3ccc(Cl)s3)CC2)cc1", "inhibition": "-0.88% (inactive)"}, {"smiles": "CCCCN=C1N/C(=C\\c2ccco2)C(=O)N1c1ccccc1", "inhibition": "-3.3% (inactive)"}, {"smiles": "Cc1ccc([C@H]2C[C@H](O)[C@@H](n3cc(COC(=O)c4ccccc4)nn3)CN2C(=O)C2CCCCC2)cc1", "inhibition": "-1.37% (inactive)"}, {"smiles": "Cc1ccc(S(=O)(=O)N2CCN(C(=O)COC(=O)c3c(C)cc(C)cc3C)CC2)c(C)c1", "inhibition": "19.5% (active)"}, {"smiles": "CCCCCC(=O)N1C[C@H](O)[C@@H](n2cc(COC(=O)c3ccccc3)nn2)C[C@@H]1c1ccc(C)cc1", "inhibition": "8.64% (active)"}, {"smiles": "COc1cc(C2CC(=O)N3CN(Cc4ccccc4)CSC3=C2C#N)ccc1OCc1ccccc1", "note": "(stereo unspecified)", "inhibition": "10.2% (active)"}, {"smiles": "CCOC(=O)c1c(Cc2ccc(Cl)cc2)c[nH]c1C", "inhibition": "11.1% (active)"}, {"smiles": "c1csc(-c2nnc(SCc3nc4ccccc4[nH]3)o2)c1", "inhibition": "-10.2% (inactive)"}, {"smiles": "C[C@H](C(=O)N(C)c1ccccc1)[C@@H](O)c1ccc(Cl)cc1", "inhibition": "-3.74% (inactive)"}, {"smiles": "CN(C)[C@H]1CCN(c2cccc3c2S(=O)(=O)N2CC[C@H](C2)O3)C1", "inhibition": "-2.38% (inactive)"}, {"smiles": "CC12C(=O)N(c3ccccc3)C(=O)C1C(c1ccccc1)N1CCCN12", "note": "(stereo unspecified)", "inhibition": "0.41% (inactive)"}, {"smiles": "COc1ccc(C2Nc3ccccc3C(=O)N2Cc2cccs2)cc1COc1c(C)cccc1C", "note": "(stereo unspecified)", "inhibition": "-93.1% (inactive)"}, {"smiles": "COC(=O)c1c(C)[nH]c(C(=O)NCCc2ccc(S(N)(=O)=O)cc2)c1C", "inhibition": "-14.5% (inactive)"}, {"smiles": "COc1ccc(CC(N)c2csc(NC(=O)NC(c3ccccc3)c3ccccc3)n2)cc1", "note": "(stereo unspecified)", "inhibition": "8.79% (active)"}, {"smiles": "Cc1ccc(C(=O)NCC(=O)O)s1", "inhibition": "3.71% (inactive)"}, {"smiles": "CC(C)(C)OC(=O)NCCc1ccccc1/C=C/S(=O)(=O)NCc1ccc(F)cc1", "inhibition": "1.57% (inactive)"}, {"smiles": "COc1ccc(-n2c(COc3ccccc3)nnc2SCC(=O)Nc2ccc3c(c2)OCO3)cc1", "inhibition": "4.09% (inactive)"}, {"smiles": "Clc1ccc(-n2c(COc3ccccc3)nnc2SCc2nc3ccccc3[nH]2)cc1", "inhibition": "1.5% (inactive)"}, {"smiles": "Cc1cccc(C(=O)Nc2c(-c3ccc(F)cc3)nc3ncccn23)c1", "inhibition": "-94.5% (inactive)"}, {"smiles": "Cc1cc(NC(=O)CN2C(=O)NC(CCc3ccccc3)C2=O)no1", "note": "(stereo unspecified)", "inhibition": "-0.8% (inactive)"}, {"smiles": "COc1ccccc1C(=O)NCC(=O)OCC(=O)NNC(=O)c1ccc(Br)cc1", "inhibition": "13% (active)"}, {"smiles": "CC(C)N1CCCCC(NC(=O)c2ccc3ccccc3c2)C1=O", "note": "(stereo unspecified)", "inhibition": "-4.85% (inactive)"}, {"smiles": "Nn1c(SCC(=O)N2c3ccccc3Sc3ccccc32)nnc1-c1n[nH]c2c1CCC2", "inhibition": "5.84% (inactive)"}, {"smiles": "CC[C@@]12C(=O)N(c3ccccc3)C(=O)N1[C@H](c1ccc(Br)cc1)[C@@H]1C(=O)N(C(C)(C)C)C(=O)[C@@H]12", "inhibition": "8.73% (active)"}, {"smiles": "O=C(O)CCC(=O)N(Cc1ccco1)c1nc(-c2ccccc2)cs1", "inhibition": "-2.47% (inactive)"}, {"smiles": "CN(Cc1ccc(F)cc1)C(=O)COc1ccc2ccccc2c1", "inhibition": "-3.83% (inactive)"}, {"smiles": "CCOc1ccccc1NC(=O)NC1CCCCCCC1", "inhibition": "2.55% (inactive)"}, {"smiles": "Cc1ccc(S(=O)(=O)N2CCN(C(=O)COC(=O)CNC(=O)c3ccc(C(C)(C)C)cc3)CC2)c(C)c1", "inhibition": "-2.11% (inactive)"}, {"smiles": "O=S(=O)(Oc1ccccc1C(=S)N1CCOCC1)c1ccc(Cl)cc1", "inhibition": "-1.11% (inactive)"}, {"smiles": "O=C(COC(=O)CCCSc1nc2ccccc2[nH]1)Nc1ccc(Oc2ccccc2)cc1", "inhibition": "10.8% (active)"}, {"smiles": "COC(=O)[C@]12C[C@H](CC(=O)NCc3ccccc3)C(=O)N(Cc3ccccc3)C1=C[C@H](COCc1ccccc1)O[C@@H]2C", "inhibition": "1.65% (inactive)"}, {"smiles": "O=C(COc1cc(Cl)c(Cl)cc1Cl)NC(=O)NC1CCCC1", "inhibition": "-3.67% (inactive)"}, {"smiles": "C=CCN(C)CC#Cc1ccccc1", "inhibition": "4% (inactive)"}, {"smiles": "Cc1cc(C)nc(NC(=S)N2CCN(c3ccc(C(F)(F)F)cn3)CC2)c1", "inhibition": "-0.9% (inactive)"}, {"smiles": "O=C1CCC(C(=O)OCC(=O)Nc2ccc(OC(F)F)cc2)=NN1", "inhibition": "5.95% (inactive)"}, {"smiles": "C=CC(COCc1ccccc1)N(Cc1ccccc1)S(=O)(=O)c1ccccc1Br", "note": "(stereo unspecified)", "inhibition": "-0.15% (inactive)"}, {"smiles": "O=C(CSc1nc2ccccc2s1)NN=Cc1ccc(O)cc1O", "inhibition": "3.8% (inactive)"}, {"smiles": "Cn1c(Nc2ccccc2)cc(=O)n(C)c1=O", "inhibition": "-0.84% (inactive)"}, {"smiles": "CC(NCc1ccco1)C(=O)N1CCCCC1", "note": "(stereo unspecified)", "inhibition": "0.39% (inactive)"}, {"smiles": "CCOc1ccc(S(=O)(=O)NCCSc2ccccc2)cc1", "inhibition": "6.1% (inactive)"}, {"smiles": "COC(=O)C1CN(CCc2ccccc2)CCS(=O)(=O)N1Cc1ccc(F)cc1", "note": "(stereo unspecified)", "inhibition": "-9.15% (inactive)"}, {"smiles": "COc1ccc(-c2cc(-c3nnc(SCc4ccc([N+](=O)[O-])cc4)n3N)[nH]n2)cc1", "inhibition": "-2.61% (inactive)"}, {"smiles": "Cc1ccc(S(=O)(=O)NCCSc2ccccc2)cc1[N+](=O)[O-]", "inhibition": "10.7% (active)"}, {"smiles": "Clc1ccc(C(Cn2ccnc2)OCc2ccsc2Cl)c(Cl)c1", "note": "(stereo unspecified)", "inhibition": "8.72% (active)"}, {"smiles": "CN(C)CC(=O)N[C@@H]1C[C@@H]2O[C@H](CO)CC[C@@H]2O[C@@H]1CCc1ccc(C#Cc2ccccc2)cc1", "inhibition": "3.01% (inactive)"}, {"smiles": "C=C1C(C(C)C)N(C)C2=NC(c3ccccc3)CC(=O)N12", "note": "(stereo unspecified)", "inhibition": "-5.62% (inactive)"}, {"smiles": "C(=C\\c1ccccc1)/CSc1nnc(-c2cccnc2)n1Cc1ccco1", "inhibition": "-2.99% (inactive)"}, {"smiles": "CCCCn1nnnc1C(c1cccc(OC)c1OC)N1CCN(C/C=C/c2ccccc2)CC1", "note": "(stereo unspecified)", "inhibition": "3.3% (inactive)"}, {"smiles": "C=CCC[C@@H](Cc1ccc(F)cc1)C(=O)OC[C@@H](C)NC(=O)[C@H](CC=C)CC(=O)N(CCO)Cc1ccccc1", "inhibition": "0.31% (inactive)"}, {"smiles": "Cc1cccc(OCCC(=O)OCc2csc(CC(=O)Nc3ccccc3C)n2)c1", "inhibition": "-0.41% (inactive)"}, {"smiles": "COc1ccc(-n2c(SCC(=O)Nc3ccc4cn[nH]c4c3)nnc2-c2cccnc2)cc1", "inhibition": "2.47% (inactive)"}, {"smiles": "Cc1nc2ccc(C(=O)N3CCN(C(=O)C(C)(C)C)CC3)cc2n1C1CCCC1", "inhibition": "3.54% (inactive)"}, {"smiles": "COc1ccc(CC(=O)c2ccc(O)cc2O)cc1OC", "inhibition": "9.65% (active)"}, {"smiles": "Cc1ccc(NC(=O)Nc2cc(C)nn2-c2ccccc2)cc1", "inhibition": "-1.4% (inactive)"}, {"smiles": "COc1ccc(CN2C(=O)N3Cc4cc(OC)ccc4C3CS2(=O)=O)cc1", "note": "(stereo unspecified)", "inhibition": "-0.79% (inactive)"}, {"smiles": "Cn1nc(C(F)(F)F)c2cc(NC(=O)OCC(C)(C)C)sc21", "inhibition": "8.91% (active)"}, {"smiles": "O=Nc1c(O)cc(O)c2ccccc12", "inhibition": "10.5% (active)"}, {"smiles": "COc1ccc(C(=O)Nc2ccc(C3(C#N)CCCC3)cc2)cc1OC", "inhibition": "8.73% (active)"}, {"smiles": "O=C(CSc1nnc(-c2ccccn2)n1-c1ccc(Cl)cc1)Nc1ccccc1-c1ccccc1", "inhibition": "5.21% (inactive)"}]}]}
